Values without a mark were called inactive. No rule for the calls is given here.
Legend:
[1] = system: Botulinum neurotoxin type F light chain protease (Clostridium botulinum); assay: Clostridium botulinum type F light chain protease inhibitors, microsphere substrate cleavage, validation (AID 588459); conditions: multiplex microsphere protease substrate cleavage assay, flow cytometry; at 10 µM; stronger effect = higher value
[2] = biological target: Botulinum neurotoxin type A (Clostridium botulinum) (UniProt P0DPI0); assay: BoNT/A light chain protease inhibitors, biochemical, multiplex microsphere flow cytometry, validation set (AID 588460); conditions: at 10 µM, stronger effect = higher value
[3] = biological target: Lethal factor (Bacillus anthracis) (UniProt P15917); assay: Bacillus anthracis lethal factor inhibition, microsphere flow cytometry protease assay, validation at 10 µM (AID 588461); conditions: multiplex microsphere protease cleavage assay, stronger effect = higher value
Sequence of Lethal factor (Bacillus anthracis) (P15917 whole entry, looked up): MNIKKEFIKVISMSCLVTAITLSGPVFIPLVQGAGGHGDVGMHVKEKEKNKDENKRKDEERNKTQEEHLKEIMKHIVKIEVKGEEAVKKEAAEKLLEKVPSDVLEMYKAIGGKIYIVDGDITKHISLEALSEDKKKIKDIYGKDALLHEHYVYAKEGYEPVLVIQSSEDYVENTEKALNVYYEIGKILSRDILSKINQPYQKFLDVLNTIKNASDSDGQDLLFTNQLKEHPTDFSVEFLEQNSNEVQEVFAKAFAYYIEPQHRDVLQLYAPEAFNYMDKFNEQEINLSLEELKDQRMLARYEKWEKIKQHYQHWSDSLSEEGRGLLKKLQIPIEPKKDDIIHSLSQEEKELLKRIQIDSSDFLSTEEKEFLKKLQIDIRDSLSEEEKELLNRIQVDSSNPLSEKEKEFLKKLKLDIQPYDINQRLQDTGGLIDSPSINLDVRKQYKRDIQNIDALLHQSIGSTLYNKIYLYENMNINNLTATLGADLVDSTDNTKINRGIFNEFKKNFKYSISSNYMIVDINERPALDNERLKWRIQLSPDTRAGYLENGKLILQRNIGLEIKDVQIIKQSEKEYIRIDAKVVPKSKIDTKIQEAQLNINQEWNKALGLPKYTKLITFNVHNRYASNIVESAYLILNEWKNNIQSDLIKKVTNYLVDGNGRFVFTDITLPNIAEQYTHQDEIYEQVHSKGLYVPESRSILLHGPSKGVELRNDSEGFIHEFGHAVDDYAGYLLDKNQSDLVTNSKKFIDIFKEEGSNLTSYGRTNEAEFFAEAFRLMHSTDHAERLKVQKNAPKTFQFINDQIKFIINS

Sequence of Botulinum neurotoxin type A (Clostridium botulinum) (P0DPI0 whole entry, looked up): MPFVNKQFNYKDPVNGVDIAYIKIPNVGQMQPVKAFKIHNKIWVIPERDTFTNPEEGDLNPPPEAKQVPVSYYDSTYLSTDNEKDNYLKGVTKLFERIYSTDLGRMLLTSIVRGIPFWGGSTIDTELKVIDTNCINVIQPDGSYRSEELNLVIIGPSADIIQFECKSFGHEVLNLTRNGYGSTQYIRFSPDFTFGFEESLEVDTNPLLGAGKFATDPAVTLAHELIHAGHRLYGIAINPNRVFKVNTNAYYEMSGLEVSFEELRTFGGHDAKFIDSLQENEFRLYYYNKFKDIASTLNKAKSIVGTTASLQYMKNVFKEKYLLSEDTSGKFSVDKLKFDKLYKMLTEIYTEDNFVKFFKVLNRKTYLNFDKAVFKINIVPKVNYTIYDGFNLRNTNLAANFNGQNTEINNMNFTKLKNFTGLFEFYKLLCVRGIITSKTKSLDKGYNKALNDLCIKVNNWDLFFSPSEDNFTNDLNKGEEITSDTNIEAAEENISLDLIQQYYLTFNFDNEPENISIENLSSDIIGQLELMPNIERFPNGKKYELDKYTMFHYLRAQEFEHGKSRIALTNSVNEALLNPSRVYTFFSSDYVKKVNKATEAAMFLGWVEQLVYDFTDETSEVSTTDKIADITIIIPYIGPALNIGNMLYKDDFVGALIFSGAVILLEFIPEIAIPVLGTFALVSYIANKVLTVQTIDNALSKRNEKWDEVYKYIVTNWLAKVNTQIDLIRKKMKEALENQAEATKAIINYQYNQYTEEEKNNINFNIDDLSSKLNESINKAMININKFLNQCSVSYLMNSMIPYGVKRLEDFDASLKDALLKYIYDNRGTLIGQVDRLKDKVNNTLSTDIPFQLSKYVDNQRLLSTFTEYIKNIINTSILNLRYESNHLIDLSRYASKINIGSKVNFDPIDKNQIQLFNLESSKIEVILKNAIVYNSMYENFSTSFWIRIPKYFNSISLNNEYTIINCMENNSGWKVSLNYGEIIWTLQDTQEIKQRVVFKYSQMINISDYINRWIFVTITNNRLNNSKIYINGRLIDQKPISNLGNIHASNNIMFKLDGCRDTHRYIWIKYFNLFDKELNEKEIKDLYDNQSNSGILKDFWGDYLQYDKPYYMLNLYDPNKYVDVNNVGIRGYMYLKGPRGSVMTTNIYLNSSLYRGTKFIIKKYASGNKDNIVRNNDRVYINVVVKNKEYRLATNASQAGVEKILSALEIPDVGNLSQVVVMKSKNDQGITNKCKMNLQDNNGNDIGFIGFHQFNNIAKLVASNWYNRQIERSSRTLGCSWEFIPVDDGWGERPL

Row | Compound | inhibition [1] | inhibition [2] | inhibition [3]
1 | O=C(CC1SC(=O)NC1=O)Nc1ccc(Cl)cc1 (centres undefined) | -1.9% | 0.8% | -0.5%
2 | COc1ccc(C2CC(c3c(O)cc(C)oc3=O)=NCCS2)c(OC)c1 (centres undefined) | 4.5% | 2% | 4.3%
3 | C[C@]12CCC(=O)C=C1CC[C@@H]1[C@@H]2CC[C@@]2(C)[C@H]1CC[C@]2(O)C(=O)CO | 1.3% | -1.2% | -1.7%
4 | COc1ccccc1NC(=O)N1CCc2[nH]c3ccc(Cl)cc3c2C1 | 6.8% | 0.4% | -0.7%
5 | CC1=CC(=O)c2ccccc2C1=O | -2.1% | -0.1% | 6.7%
6 | CSCCC1NC2(C(=O)Nc3ccc(Cl)cc32)[C@@H]2C(=O)N(C3CCCC3)C(=O)[C@H]12 (some centres undefined) | 0.8% | -1.4% | -11.2%
7 | CCc1cc2c3c(c(=O)oc2cc1O)CCCC3 | -1.1% | 2.2% | 4.1%
8 | O=C(CS(=O)(=O)Cc1ccccc1)NCc1ccc2c(c1)OCO2 | 1.6% | 0.1% | -6.5%
9 | COc1ccc2oc(=O)c(C(=O)N3CCN(c4ccccc4)CC3)cc2c1 | -1% | 0.2% | 1.6%
10 | CC1(C)C(=O)OC(C(=O)c2ccc(Cl)cc2)C(C)(C)C1=O (centres undefined) | 1.9% | 1.3% | -3.1%
11 | O=c1[nH]c(Cc2ccccc2)nc2c1oc1ccccc12 | 4.2% | 0.2% | 8.7%
12 | CC12CCC(C(=O)N3CCCCC3)([C@H](Br)C1=O)C2(C)C (some centres undefined) | -3.4% | -1.3% | 0.1%
13 | CC(C(=O)O)c1ccc(-c2ccccc2)c(F)c1 (centres undefined) | 5.7% | 0.5% | 5.7%
14 | CNCCC(Oc1ccc(C(F)(F)F)cc1)c1ccccc1 (centres undefined) | -3.3% | 0.6% | 
15 | CN(C)c1nc(N(C)C)nc(N(C)C)n1 | 6.4% | 2.6% | -4.2%
16 | CCN(CC)CC#CCOC(=O)C(O)(c1ccccc1)C1CCCCC1 (centres undefined) | -1.7% | 0.6% | 
17 | CC[C@H]1OC(=O)[C@H](C)[C@@H](O[C@H]2C[C@@](C)(OC)[C@@H](O)[C@H](C)O2)[C@H](C)[C@@H](O[C@@H]2O[C@H](C)C[C@H](N(C)C)[C@H]2O)[C@](C)(O)C[C@@H](C)[C@@H]2N[C@@H](COCCOC)O[C@H]([C@H]2C)[C@]1(C)O | 3.3% | 0.7% | -1.4%
18 | Cn1c(=O)c2[nH]cnc2n(C)c1=O | 2.7% | -2% | 
19 | O=C1C2CC=C(Cl)CC2C(=O)N1CCc1c[nH]c2ccccc12 (centres undefined) | 0.7% | 0.1% | 0.1%
20 | CCC(=O)c1ccc(OCc2ccc(C(=O)OC)cc2)cc1 | -1.6% | 0.7% | -3.4%
21 | CC(NC(=O)c1ccc(N2CCNCC2)c([N+](=O)[O-])c1)C12CC3CC(CC(C3)C1)C2 (centres undefined) | 0.1% | -0.6% | -5.2%
22 | CC(=O)OCC(=O)[C@@]12OC(C)(C)O[C@@H]1C[C@H]1[C@@H]3C[C@H](F)C4=CC(=O)C=C[C@]4(C)[C@@]3(F)[C@@H](O)C[C@@]12C | -3.5% | -1.4% | 
23 | COc1ccc(CCNC(=O)CC(c2ccccc2)c2cccc(C)c2O)cc1OC (centres undefined) | -0.9% | -0.9% | 0.1%
24 | Cc1c(NC(=O)c2cccs2)cccc1[N+](=O)[O-] | 4.2% | 1.3% | 5.7%
25 | Nc1ncnc2c1ncn2C1OC(CO)C(O)C1O (centres undefined) | 14.6% | -0.2% | 2%
26 | CN1CCN2c3ccccc3Cc3ccccc3C2C1 (centres undefined) | 0.3% | 0.5% | 
27 | CCOc1ccc(C(=O)N2CCCC2C(=O)O)cc1 (centres undefined) | -1.3% | 0.5% | 1.5%
28 | OCC1(CCOc2ccccc2)CCN(CCCn2cccn2)CC1 | -0.5% | -1% | -1.4%

Source: PubChem BioAssay
